# In the supplement of paper PMC10477191:
# ± gives the standard deviation of the averaged measurements.
# Tested on: Drosophila ezoana antennal basiconic sensillum ab7
# Assay: odor-evoked OSN spike response (post minus pre-stimulus); higher = stronger neuronal excitation
# Conditions: odor dilution: 10^-4
# Procedure: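 Single sensillum recordings from antennal basiconic sensilla of D. ezoana. A 500 ms pulse of odorant (10^-4 in mineral oil or DMSO) was delivered; the response is the change in action potential frequency between the 1 s pre- and post-stimulus windows (spikes/s).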
row,Compound,odor-evoked OSN spike response [spikes/s]
1,CCCCCCCC(C)=O [2-nonanone],66.8 ± 40
2,C[C@H]1CCC[C@@]2(C)CCCC[C@]12O [geosmin],3.51 ± 21
3,CCCCCOC(C)=O [pentyl acetate],59.2 ± 30
4,CCCCCC(=O)OCC [ethyl hexanoate],74.4 ± 40
5,CCOC(=O)CC(C)O (centres undefined) [Ethyl-3-hydroxybutyrate],80.1 ± 47
6,CCCCC(C)=O [2-hexanone],50.2 ± 29
7,CCOC(=O)C(C)O (centres undefined) [Ethyl lactate],60.2 ± 36
8,CC(=O)CCC=C(C)C [6-methyl-5-hepten-2-one],140 ± 40
9,CCCC(=O)CC [3-hexanone],53.1 ± 33
10,CCCCCCCC(C)O (centres undefined) [2-nonanol],52.3 ± 32
11,CCCCCCO [1-hexanol],53.6 ± 33
12,C=CC(O)CCCCC (centres undefined) [1-octen-3-ol],107 ± 43
13,CCCCCC(C)=O [2-heptanone],138 ± 39
14,CCCCC(C)O (centres undefined) [2-hexanol],56.1 ± 29
